Reference: PubChem BioAssay (EPA / NIEHS)
Calls of active or inactive are those of the source. How the source made its calls: active means hit-call score of the fitted dose curve at least 0.9, where 1 is the maximum; inactive means score below 0.9.

experiment: BSK_LPS_SRB: Viability Assessment in the BioMAP Diversity Plus: LPS Assay (AID 2283079); conditions: primary human HUVEC with PBMC;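 further: measured one day after compound addition; fitted in both directions against DMSO so loss or gain of signal counts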
Method: BSK_LPS is a cell-based, multiplexed-readout assay that uses umbilical vein endothelium and peripheral blood mononuclear cells, a human vascular primary cell co-culture, with measurements taken at 24 hours after chemical dosing in a 96-well plate.BSK_LPS_SRB is an assay component measured in the BSK_LPS assay. It measures 0.1% sulforhodamine related to cell death using Sulforhodamine staining technology.Data from the assay component BSK_LPS_SRB was analyzed into 1 assay endpoint. This assay endpoint, BSK_LPS_SRB, was analyzed with bidirectional fitting relative to DMSO as the negative control and baseline of activity. Using a type of viability reporter, gain or loss-of-signal activity can be used to understand changes in the signaling. Furthermore, this assay endpoint can be referred to as a primary readout, because this assay has produced multiple assay endpoints where this one serves a signaling function. To generalize the intended target to other relatable targets, this assay endpoint is annotated to the cell morphology intended target family, where the subfamily is cell conformation.
The levels of cell surface (or secreted, indicated by the prefix "s") biomarker endpoints were measured by ELISA. Overt cytotoxicity to cells in confluent adherent cultures (all systems other than the BT system) was assessed by measuring total protein levels using sulforhodamine B (SRB) staining in parallel cultures at the time of biomarker measurements, indicated as SRB endpoints. For proliferation assays for adherent cell types, individual cell types are cultured at sub-confluence and relative cell numbers quantified by SRB staining at time points optimized for each system (48 h: 3C and CASM3C systems; 72 h: BT and HDF3CGF systems; 96 h: SAg system). SRB was performed by staining cells with 0.1% SRB after fixation with 10% TCA and reading wells at 560 nm.Viability and proliferation of PBMC (T cells) was quantified by Alamar Blue reduction for the SAg and BT systems. For PBMC viability (referred to as PBMC Cytotoxicity within the assay endpoint names), cells were plated (75,000/well in a 96-well plate) and then chemical samples added for 1 h before addition of activators, SEB and TSST-1 (20 ng/mL final concentration each). Cells were incubated for 90 h. Then, Alamar Blue (20 uL/well) (Invitrogen, Cat DAL1100) was added for 6 h, and the plates were read with a fluorescence microplate reader at 546/580 nm (excitation/emission). For PBMC proliferation, cells were plated and activated as above but incubated for only 16 h prior to addition of Alamar Blue. Plates were read after 6 h.

SMILES	outcome	AC50
NC(=O)CCl	inactive	–
Oc1ccc(Cc2ccc(O)cc2)cc1	inactive	–
OC(Cc1ccccc1Cl)(Cn1cncn1)C1(Cl)CC1 (stereo not given)	inactive	–
Cc1cccc(OP(=O)(Oc2cccc(C)c2)Oc2cccc(C)c2)c1	inactive	–
N#Cc1cccnc1	inactive	–
O=[N+]([O-])c1ccc(Nc2ccccc2)cc1	inactive	–
O=S(=O)(c1ccc(Cl)cc1)c1cc(Cl)c(Cl)cc1Cl	inactive	–
CC(C)O.CC(C)O.OCCN(CCO)CCO.OCCN(CCO)CCO.[Ti]	inactive	–
CCOC(=O)CCN(SN(C)C(=O)Oc1cccc2c1OC(C)(C)C2)C(C)C	inactive	–
CCOC(=O)C(SP(=S)(OC)OC)c1ccccc1 (stereo not given)	inactive	–
C[C@]12CC[C@@H](O)C[C@@H]1CC[C@@H]1[C@@H]2CC[C@]2(C)C(=O)CC[C@@H]12	inactive	–
CC(C=O)Cc1ccc2c(c1)OCO2 (stereo not given)	inactive	–
CC(C)(COCC1CO1)COCC1CO1 (stereo not given)	inactive	–
Oc1cc(Cl)c(Cl)cc1Cl	–	25.7 µM (active)
CCCCCCCCCCCCc1cccc(S(=O)(=O)O)c1	inactive	–
O=C(CCl)NCO	inactive	–
CC(C)(C)c1ccccc1O	inactive	–
COCC(=O)N(c1c(C)cccc1C)[C@H](C)C(=O)OC	inactive	–
C#CCOC(=O)/C=C(C)/C=C/CC(C)CCCC(C)C (stereo not given)	inactive	–
CCCCN(CCCC)C(=S)[S-].CCCCN(CCCC)C(=S)[S-].[Ni+2]	inactive	–

SMILES	outcome	AC50
c1ccc(-c2cccc(-c3ccccc3)c2)cc1	–	23.9 µM (active)
CCOP(=S)(OCC)SCS(=O)(=O)C(C)(C)C	inactive	–
CCC(C)(C#N)N=NC(C)(C#N)CC (stereo not given)	inactive	–
O=c1oc2ccccc2c(O)c1C(CC(O)c1ccc(-c2ccc(Br)cc2)cc1)c1ccccc1 (stereo not given)	–	12.4 µM (active)
Cc1ccc2nc3sc(=O)sc3nc2c1	–	3.67 µM (active)
Cc1ccc(OP(=O)(Oc2ccc(C)cc2C)Oc2ccc(C)cc2C)c(C)c1	inactive	–
O=C(O)C1(c2ccc3c(c2)OC[C@H](Cc2ccc(-c4ccccc4)cc2)[C@H]3O)CCCC1	inactive	–
COc1ccccc1N	inactive	–
N#CCCC(Br)(C#N)CBr (stereo not given)	–	20 µM (active)
[Cl][Sn]([c]1ccccc1)([c]1ccccc1)[c]1ccccc1	–	1.08 µM (active)
CC(C)(C)c1cc([N+](=O)[O-])cc(C(C)(C)C)c1O	–	0.683 µM (active)
O=[N+]([O-])c1cccc2ccccc12	inactive	–
CCOC(=O)CC(=O)CCl	inactive	–
Cc1cc(Cl)ccc1OC(C)C(=O)O (stereo not given)	inactive	–
CCCCCCCCCCCCN(C)C	inactive	–
Nc1ccc(N)cc1	inactive	–
O=C(Cc1ccccc1)OCCc1ccccc1	inactive	–
OCCN(CCO)CCO	inactive	–
O=C1C=CC(=O)c2ccccc21	–	5.33 µM (active)
O=S(=O)(C(Cl)(Cl)Cl)C(Cl)(Cl)Cl	–	5.31 µM (active)
